The full ranking holds about 18,000 sequences; the median of “log2 normalized intensity” is about 0.36, and the highest 2% start at about 7.3. This excerpt belongs to a sample that is enriched for the highest values.
Each sequence was assayed against T1, HNF4alpha8 (COS-7 nuclear extract) (Homo sapiens, UniProt P41235-5 1-452) (assay: protein-binding microarray; COS-7 nuclear extract on double-stranded Agilent 4x180k PBM; binding buffer, salt, pH and temperature not given in the material; high values mean tight binding). Details: chain copies: 2; label: 3' end of strand 1 on the slide; dsDNA, one strand shown.
T1 sequence: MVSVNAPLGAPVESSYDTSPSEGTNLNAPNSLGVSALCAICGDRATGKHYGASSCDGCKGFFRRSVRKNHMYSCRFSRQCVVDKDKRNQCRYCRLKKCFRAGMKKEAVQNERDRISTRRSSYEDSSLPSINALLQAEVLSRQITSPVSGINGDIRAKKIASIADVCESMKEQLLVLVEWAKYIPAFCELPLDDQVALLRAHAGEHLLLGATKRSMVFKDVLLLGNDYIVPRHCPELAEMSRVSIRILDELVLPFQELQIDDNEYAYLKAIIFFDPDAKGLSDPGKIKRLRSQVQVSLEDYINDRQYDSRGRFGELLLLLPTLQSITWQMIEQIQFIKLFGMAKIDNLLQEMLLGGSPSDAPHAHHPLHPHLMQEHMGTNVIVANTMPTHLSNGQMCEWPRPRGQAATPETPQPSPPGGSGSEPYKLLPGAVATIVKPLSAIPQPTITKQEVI
Procedure, shortened: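 Binding signal is the background-corrected, normalized gProcessedSignal calculated by Agilent software. It was measured by applying nuclear extracts of COS-7 cells transiently transfected with a human HNF4α isoform expression vector to a custom Agilent SurePrint G3 4x180k array of ~44,000 double-stranded ~60-nt test sequences in quadruplicate, then imaging bound HNF4α on an Agilent G2565CA scanner at 2-µm resolution.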
Sequence “TCAGAGGAATGTCTGACCAACCTGTCCAAAGCCTAGGGAGATTAGAGTATCGGTCGA” has a binding signal of -0.555 log2 normalized intensity. Work on “AACCTAGCCCCCTTTCCCTTATCTTTGTTAGCCTAGGGAGATTAGAGTATCGGTCGA” yielded a binding signal of 2.54 log2 normalized intensity. With “CACAGTGTAGAAGGCAAGGGTCAAGATGTCGCCTAGGGAGATTAGAGTATCGGTCGA” the binding signal was 2.31 log2 normalized intensity. In the case of “GGAGAGAGTTTGGCCCCAGTTCCCATGGACGCCTAGGGAGATTAGAGTATCGGTCGA”, the binding signal was 1.45 log2 normalized intensity. With “GGAGGACTTTGGAATGGCAGTGCTTGTCCAGCCTAGGGAGATTAGAGTATCGGTCGA” the binding signal was 2.52 log2 normalized intensity. “TTAACACAAGTTATTACCGTGATGTTCGTTGCCTAGGGAGATTAGAGTATCGGTCGA” was tested, and the binding signal was 1.14 log2 normalized intensity. Work on “GTGCAAAGGCCTTAAAGTGTAAATATTTGAGCCTAGGGAGATTAGAGTATCGGTCGA” yielded a binding signal of 0.546 log2 normalized intensity. “AAAGCCATCAGCACTGGTTCAAAGTGTAGCGCCTAGGGAGATTAGAGTATCGGTCGA” showed a binding signal of 1.25 log2 normalized intensity. “CCTCTTGCGTGTTATCTATGGAACATGGACGCCTAGGGAGATTAGAGTATCGGTCGA” was tested, and the binding signal was 2.5 log2 normalized intensity. For “AAAGCTGGCTGGCGGCTAGTGTACAGGTGAGCCTAGGGAGATTAGAGTATCGGTCGA”, the binding signal was 0.565 log2 normalized intensity. In the case of “AATTCATCTCTAAGCTACTGAAAATGACCTGCCTAGGGAGATTAGAGTATCGGTCGA”, the binding signal was 3.88 log2 normalized intensity. For “CTCAACCTCCCCCTGGGGACAGGTGTTAATGCCTAGGGAGATTAGAGTATCGGTCGA”, the binding signal was 2.27 log2 normalized intensity. Sequence “TATATTCAACCCCCACTTCCTGACTTGGCCGCCTAGGGAGATTAGAGTATCGGTCGA” has a binding signal of 3.85 log2 normalized intensity. “GCAGAGCAGTTTAGAGAAAGGGTCAAAGGTGCCTAGGGAGATTAGAGTATCGGTCGA” gave a binding signal of 6.23 log2 normalized intensity. “TACAGGGAGCTATTCTTTAACCAGAGTCTAGCCTAGGGAGATTAGAGTATCGGTCGA” gave a binding signal of -0.822 log2 normalized intensity. For “ACCTTTGCCTTCTTGACATCTCTCTCTGCAGCCTAGGGAGATTAGAGTATCGGTCGA”, the binding signal was -0.0607 log2 normalized intensity. “TAGGTATGCCCCATGGTAAGAACTACAGTTGCCTAGGGAGATTAGAGTATCGGTCGA” gave a binding signal of 1.21 log2 normalized intensity. “ACCCTCTCTGGATGCAGGTCGCCGGGAAAAGCCTAGGGAGATTAGAGTATCGGTCGA” showed a binding signal of 0.74 log2 normalized intensity. Work on “TGACCTTTGCTCCAGTTCCCAATAATTTCCGCCTAGGGAGATTAGAGTATCGGTCGA” yielded a binding signal of 5.13 log2 normalized intensity. Sequence “TATTTGCTCACCAGTGACCAATAATGTAATGCCTAGGGAGATTAGAGTATCGGTCGA” has a binding signal of 0.199 log2 normalized intensity. For “CATGTGGTCCTAAGACTAACCTTTGACCATGCCTAGGGAGATTAGAGTATCGGTCGA”, the binding signal was 8.37 log2 normalized intensity. With “CTGCCCAGACCTTATCTTGCATTTCTTCAGGCCTAGGGAGATTAGAGTATCGGTCGA” the binding signal was 0.246 log2 normalized intensity. “TAAGTCACTGGGCTGATGACCTTTGACTGAGCCTAGGGAGATTAGAGTATCGGTCGA” was tested, and the binding signal was 7.85 log2 normalized intensity. For “ATGTGGGGCGTGTGTTAGACTTTGGACCTGGCCTAGGGAGATTAGAGTATCGGTCGA”, the binding signal was 9.77 log2 normalized intensity. “TCAGGTGTTGCTCTCTTGCCATTCGTGGATGCCTAGGGAGATTAGAGTATCGGTCGA” was tested, and the binding signal was 0.994 log2 normalized intensity. Work on “CTTTGACCTCAGAGAGCCGGAAACTCCACCGCCTAGGGAGATTAGAGTATCGGTCGA” yielded a binding signal of -0.861 log2 normalized intensity. “AGATGGTCAAAGGTTGATGGTATGTTTCAGGCCTAGGGAGATTAGAGTATCGGTCGA” was tested, and the binding signal was 3.86 log2 normalized intensity. Work on “ATCTAAGCTGGACTTTGAACTTCATGTGTGGCCTAGGGAGATTAGAGTATCGGTCGA” yielded a binding signal of 8.61 log2 normalized intensity. For “AGAATCATCTTTGAGCTGGATGACCTTTGTGCCTAGGGAGATTAGAGTATCGGTCGA”, the binding signal was 8.24 log2 normalized intensity. “TACGTGACCTACTTAGTCTCCAGCCCCCAGGCCTAGGGAGATTAGAGTATCGGTCGA” was tested, and the binding signal was 4.08 log2 normalized intensity. Work on “TTTTAATTAGAACTGTAATTGAGTAACCAGGCCTAGGGAGATTAGAGTATCGGTCGA” yielded a binding signal of 0.406 log2 normalized intensity. Sequence “CCTGAGAGGCCAGTTTGACCTTTGCATTCTGCCTAGGGAGATTAGAGTATCGGTCGA” has a binding signal of 8.31 log2 normalized intensity. “CAGGGGTCATCAGATAGATGGTCAGTGAACGCCTAGGGAGATTAGAGTATCGGTCGA” gave a binding signal of 1.88 log2 normalized intensity. “GGGTCAGAACCTGCCCATGACCTTTGGACTGCCTAGGGAGATTAGAGTATCGGTCGA” showed a binding signal of 10.8 log2 normalized intensity. In the case of “TAAGCTACTGAAAATGACCTTTGTTCCCTGGCCTAGGGAGATTAGAGTATCGGTCGA”, the binding signal was 9.03 log2 normalized intensity. “GTCCCAGGGCAAAGGTCACCAGCTAAGCTGGCCTAGGGAGATTAGAGTATCGGTCGA” gave a binding signal of 6.21 log2 normalized intensity. In the case of “CCTTGCTATGGAGTGGACTTTGGCTTATGCGCCTAGGGAGATTAGAGTATCGGTCGA”, the binding signal was 7.08 log2 normalized intensity. In the case of “ATAAGGTAACAGGCCAAAGGGCAAGAACAAGCCTAGGGAGATTAGAGTATCGGTCGA”, the binding signal was 3.1 log2 normalized intensity. “TGCCCAGCTTGAATCACTCACTGACCTCTTGCCTAGGGAGATTAGAGTATCGGTCGA” gave a binding signal of 4.46 log2 normalized intensity. Work on “AGGGGCTATTTCTGACCTTTGCACCAGAGAGCCTAGGGAGATTAGAGTATCGGTCGA” yielded a binding signal of 7.69 log2 normalized intensity. “TGGCTGGCGGCTAGTGTACAGGTGACCTTTGCCTAGGGAGATTAGAGTATCGGTCGA” showed a binding signal of 7.84 log2 normalized intensity. With “GGACTTTGGTCTCATGGGCCTAAACATTCCGCCTAGGGAGATTAGAGTATCGGTCGA” the binding signal was 5.24 log2 normalized intensity. With “CCCCCTATCCCAAGACATCAATTAACTTGTGCCTAGGGAGATTAGAGTATCGGTCGA” the binding signal was 3.09 log2 normalized intensity. “GACCTTTGGACTTGATAGAGTTTAAGTCTTGCCTAGGGAGATTAGAGTATCGGTCGA” gave a binding signal of 7.2 log2 normalized intensity. Work on “ATAGCAAACACGATTGGATGGAAGGTCCTTGCCTAGGGAGATTAGAGTATCGGTCGA” yielded a binding signal of 0.748 log2 normalized intensity. “TAATTGCCCTTTGCCCTTTGCCCAACCCTCGCCTAGGGAGATTAGAGTATCGGTCGA” gave a binding signal of 7.74 log2 normalized intensity. Work on “GTGCTCCTCCCCATCTCAGCCTCTCAGGTCGCCTAGGGAGATTAGAGTATCGGTCGA” yielded a binding signal of 1.84 log2 normalized intensity. Work on “CAAGCTTGATCCAGGATCCTTCTTGACCAGGCCTAGGGAGATTAGAGTATCGGTCGA” yielded a binding signal of 1.18 log2 normalized intensity. For “GGGCGAGAGAGTTCTATGGGATGACCTTTGGCCTAGGGAGATTAGAGTATCGGTCGA”, the binding signal was 6.82 log2 normalized intensity. “TTCAGAAGACTTCCTGGCCTCTCTGCAAATGCCTAGGGAGATTAGAGTATCGGTCGA” showed a binding signal of -0.39 log2 normalized intensity. “CCTGACCTGCCCTTTGTCCCTCCTGCTAGTGCCTAGGGAGATTAGAGTATCGGTCGA” showed a binding signal of 3.93 log2 normalized intensity. For “CCCATCCGCAGTGGGAGAGCAAGGGTCAAGGCCTAGGGAGATTAGAGTATCGGTCGA”, the binding signal was 4.51 log2 normalized intensity. In the case of “CAAGGAAAGATAAATAGTGACAAATTGTATGCCTAGGGAGATTAGAGTATCGGTCGA”, the binding signal was -0.0347 log2 normalized intensity. Work on “AAGCTATTCACTTTTTGGCCTTTGGCTGTTGCCTAGGGAGATTAGAGTATCGGTCGA” yielded a binding signal of 3.01 log2 normalized intensity. Work on “TGGTATGCTAGAGTACTTGGACTTTAACCTGCCTAGGGAGATTAGAGTATCGGTCGA” yielded a binding signal of 9.56 log2 normalized intensity. Sequence “TCAGATGAGACTTTGGACTTTTGAACTAAGGCCTAGGGAGATTAGAGTATCGGTCGA” has a binding signal of 7.23 log2 normalized intensity. For “CCCTGCCACTCTTTTTTAGACTTTGACCTCGCCTAGGGAGATTAGAGTATCGGTCGA”, the binding signal was 10.2 log2 normalized intensity. “GTCCACACATTCCTAGACCTTTGACCTTTAGCCTAGGGAGATTAGAGTATCGGTCGA” showed a binding signal of 8.88 log2 normalized intensity. “GATACAACGGTTCAAAGGACAGACTTTGGAGCCTAGGGAGATTAGAGTATCGGTCGA” showed a binding signal of 4.08 log2 normalized intensity. Sequence “TTTTTGAGATGGAATCTTGCCCTGTCGCCCGCCTAGGGAGATTAGAGTATCGGTCGA” has a binding signal of 3.19 log2 normalized intensity. Sequence “CAGCTTTGAAGTGCTTCCTGTGTATTTCTTGCCTAGGGAGATTAGAGTATCGGTCGA” has a binding signal of 1.27 log2 normalized intensity. “GGACTGTGACCCCACCTCTCAGACAGAGCTGCCTAGGGAGATTAGAGTATCGGTCGA” was tested, and the binding signal was 3.8 log2 normalized intensity. With “GGGCTTTTGTCACATTCCAGACTTTGTACAGCCTAGGGAGATTAGAGTATCGGTCGA” the binding signal was 5.85 log2 normalized intensity. Work on “TTGTCCTTAGACAGTAACCCTTGAGCTCTGGCCTAGGGAGATTAGAGTATCGGTCGA” yielded a binding signal of 3.73 log2 normalized intensity.
